Source: PubChem
Pf growth 96h – Primary qHTS for delayed death inhibitors of the malarial parasite plastid, 96 hour incubation; P. falciparum luciferase reporter growth, 96 h; Potency, µM (top dose mostly 28.7 µM), for inactives: top-dose activity change, negative = inhibition, most hits filed as inhibitors; 6.9% of 320,000 active; AID 504834, 2011; note: potency is the fitted concentration of half-maximal effect; % is set by controls: 0 for no effect and ±100 for the full control effect
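Parasite growth measured via integrated firefly luciferase reporter in P. falciparum. Infected erythrocytes at 2% hematocrit, 0.05% parasitemia final were treated 96 hours at 37 C under 5% CO2, and luminescence was read.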
CHX counter – Cycloheximide Counterscreen for Small Molecule Inhibitors of Shiga Toxin | cell reporter, cycloheximide protein synthesis inhibition counterscreen | max response, % | 12% of 300,000 active | AID 2314, 2010; in the data active = max response mostly above about 13%, no sharp cut-off; inactive = mostly below about 14%; note: read at 38.3 µM for the half of the compounds with a filed dose; 0% is about no effect
NS1 inh – qHTS Assay for Inhibitors of Influenza NS1 Protein Function; AID 2326, 2010; Potency, µM (series often up to 46.1 µM), inactives show at the highest dose activity, positive = more growth; 0.4% of 270,000 active; calls by dose curve; note: potency is the fitted concentration of half-maximal effect; actives are rising curves; nearly all actives have a fitted effect of over 50% in size
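Compounds were scored for reversing the slow growth caused by influenza A NS1 in S. cerevisiae, measured by optical density at 600 nm. Assay medium contained 2% galactose at pH 6.0; NS1-free yeast of the same strain were the positive control.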
FBPA Giardia inh – qHTS Assay for Inhibitors of Fructose-1,6-bisphosphate Aldolase from Giardia Lamblia; A8B2U2; purified Giardia FBPA; Potency, µM (series often up to 59.6 µM), without a hit: at the top dose activity, negative = inhibition, hits mostly inhibitors; 0.71% of 290,000 active; AID 2451, 2010; note: potency is the fitted concentration of half-maximal effect; % is set by controls: 0 for no effect and ±100 for the full control effect; nearly all actives have a fitted effect of over 55% in size
Target sequence (A8B2U2 whole entry, looked up): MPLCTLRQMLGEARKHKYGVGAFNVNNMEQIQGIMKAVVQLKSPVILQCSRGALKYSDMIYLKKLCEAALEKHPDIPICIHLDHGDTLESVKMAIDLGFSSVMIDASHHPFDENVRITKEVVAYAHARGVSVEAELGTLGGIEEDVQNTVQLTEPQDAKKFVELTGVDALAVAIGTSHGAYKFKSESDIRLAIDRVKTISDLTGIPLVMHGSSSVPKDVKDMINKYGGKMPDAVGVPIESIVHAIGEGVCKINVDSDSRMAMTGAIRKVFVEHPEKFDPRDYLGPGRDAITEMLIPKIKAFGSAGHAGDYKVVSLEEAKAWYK
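40 nM FBPA preincubated 10 min at RT with compound (up to 57.5 uM final), then substrate plus GAPDH/TPI/NAD/arsenate coupling and diaphorase/resazurin added. Fluorescence read after 20 min at RT, 525/598 nm.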
Pf growth 48h – Primary qHTS for delayed death inhibitors of the malarial parasite plastid, 48 hour incubation | P. falciparum luciferase growth in erythrocytes, 48 h | Potency, µM (highest dose often 28.7 µM), inactives show top-dose activity change, negative = inhibition, most hits filed as inhibitors | 5.9% of 310,000 active; note: potency is the fitted concentration of half-maximal effect; % is set by controls: 0 for no effect and ±100 for the full control effect
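Luminescence readout; reporter = integrated firefly luciferase in P. falciparum. RBC culture at 2% hematocrit, 0.1% parasitemia final, 37 C/5% CO2; decreased signal taken as growth inhibition.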
Shiga toxin inh – A qHTS for Small Molecule Inhibitors of Shiga Toxin. Vero cells, Shiga toxin protein synthesis inhibition reporter. AID 2315, 2010. inhibition, % at 38.7 µM. 9.2% of 290,000 active; in the data active = inhibition mostly above about 28%, no sharp cut-off; inactive = mostly below about 43%; note: 0% is about no effect
Active calls of the source: *; ? = inconclusive; . = no result given; + = active, no number; [ ] = another dose, or the depositor's remark. Hits are enriched below; roughly 21% of the tested compounds scored in any of these assays. Unless noted, calls come from the whole dose curve; as a rule, active = well fitted curve in the direction sought with a large enough effect; inconclusive = small, poorly fitted or top-dose-only effect, or another doubt; inactive = no such curve, though single readings can be large; an effect the other way counts as inactive or inconclusive.

SMILES	Pf growth 96h	CHX counter	NS1 inh	FBPA Giardia inh	Pf growth 48h	Shiga toxin inh
Cc1cccc(C)c1NC(=O)CNC(=O)c1cccc(S(=O)(=O)NCc2cccs2)c1	-26%	.	.	.	-13%	.
CC(C)(C)C(=O)NC(=S)Nc1ccc(C(F)(F)F)cc1	-4%	43*	-1%	-17%	14%	61*
CCCOc1ccccc1C1NC(=O)NC(C)=C1C(=O)OCCOC(C)C (stereo unspecified)	12µM*	-11	-1%	0%	?	-13
Cc1ccc(/C=N/Nc2ccc3c(C(F)(F)F)cc(C(F)(F)F)nc3n2)cc1	?	-1	17%	1%	-2%	-13
O=C(OCC(=O)N1N=C(c2ccc(Cl)cc2)CC1c1ccco1)c1ccco1 (stereo unspecified)	16%	9	-19%	-6%	58%	25
COC(=O)C1=C(C)N(Cc2ccccc2)C2=C3C(=O)OCCC3[C@@](O)(C(=O)OC)C(=O)N2C1c1ccccc1 (stereo partly specified)	.	.	.	1%[12.9 µM]	.	.
CCCCCCN1CCN(c2ccccc2Cl)CC1	?	-3	.	?	-15%	29
CCOCc1cnc(C)nc1NCC(=O)c1c(C)[nH]c2ccccc12	1.7µM*	-2	-8%	4%	2.1µM*	-13
COc1cc(/C=C(\C#N)c2nc3ccccc3[nH]2)ccc1Oc1ccc([N+](=O)[O-])cn1	4.1µM*	23*	16%	-8%	5.9µM*	18
CC(=O)Nc1sc(C)c(C)c1C(=O)OCC(=O)Nc1ccccc1	-18%	.	.	.	-20%	.
Cc1ccc(NC(=S)NC(=O)c2ccccc2)cc1NC(=S)NC(=O)c1ccccc1	96%	24*	4%	?	33%	54*
Cn1c(=O)c2c(ncn2CC(=O)Nc2nc3ccc(F)cc3s2)n(C)c1=O	.	13*	10%	4%	20%	31
COCCCNC(=S)N/N=C/c1ccc(OC)cc1	-56%	10*	0%	-3%	-53%	13
CCNC(=O)COC(=O)c1[nH]c(C)c(C(=O)OC)c1C	305%	43*	.	1%	185%	71*
O=C1c2ccccc2C(=O)N1Cc1nc2ccccc2o1	-27%	-1	-7%	2%	7%	18
O=C(CSCc1ccc(Br)cc1)NCCc1ccccc1	5%	-3	-52%	9%	-14%	2
N=C1C=CC(=C(c2ccc(N)cc2)c2ccc(N)cc2)C=C1	.	.	-4%	.	.	.
CCOC(=O)C1CCN(C(=O)c2ccccc2CCc2ccccc2)CC1	-33%	1	-18%	1%	1%	-6
Cc1ccc2nc(=O)c(NNc3ccccc3)cnc2c1	219%	23*	6%	0%	186%	21
Cc1ccc(CCNC(=O)C2CCN(S(=O)(=O)c3ccc4nc5c(c(C(=O)O)c4c3)CCCC5)CC2)cc1	?	1	12%	17%	?	18
COc1ccc(CN2CCOCCOCCOCCOCCOCC2)cc1	15%	-2	1%	1%	12%	-11
COc1ccc(-c2nnc(NC(=O)C(C)C)s2)c(OC)c1	52%	21*	4%	-3%	.	52
Cc1cc(C)n(C(=O)c2ccc(Cl)c(F)c2F)n1	9.3µM*	-1	0%	0%	1%	-1
C[C@H](NC[C@H](O)CP(=O)(O)Cc1ccccc1)c1ccc(Cl)c(Cl)c1	.	.	.	-2%	.	.
C=CCN1CCN(C(=O)c2ccc3c(c2)OCO3)CC1	0%	-1	15%	.	-4%	-3
SMILES	Pf growth 96h	CHX counter	NS1 inh	FBPA Giardia inh	Pf growth 48h	Shiga toxin inh
CCOC(=O)c1sc(Nc2cccc(Cl)c2)nc1C	0%	51*	-5%	-14%	97%	70*
COc1ccc(C(=O)NCC(=O)OCC(=O)N2CCc3ccccc32)cc1	30%	2	.	6%	-1%	-7
CNC(=S)Nc1ccc(Nc2ccccc2)cc1	83%	20*	-1%	-3%	44%	26
CCN(CC)c1ccc2cc(-c3nnc(-c4ccncc4)o3)c(=O)oc2c1	18%	28	4%	-14%	36%	+
O=C(COc1ccc(C(=S)N2CCCC2)cc1)Nc1ccc(F)cc1	10µM*	8	-11%	-8%	-22%	23
COc1cc(/C=C(\C#N)C(N)=O)ccc1OCc1c(C)no[n+]1[O-]	0%	1	9%	0%	-15%	-2
Cc1ccc(-n2c(C)cc(/C=N/NC(N)=S)c2C)cc1	126%	19*	4%	-3%	?	-12
Cc1cc(C)cc(NC(=O)CCCN2C(=O)C(c3ccccc3)Oc3cccnc32)c1 (stereo unspecified)	3.7µM*	6	2%	11%	?	-10
Cc1cccc(-n2nnnc2SCC(=O)NCC2(N3CCOCC3)CCCCC2)c1C	?	.	.	.	12µM*	.
CCCC(C(=O)NC1CCCC1)N(Cc1ccc(OC)cc1)C(=O)c1snc(C(N)=O)c1N (stereo unspecified)	1%	-2	-3%	10%	?	-5
CC(OC(=O)COc1ccccc1Cc1ccccc1)C(=O)N(C)c1ccccc1 (stereo unspecified)	-10%	.	.	.	?	.
Cc1ccc(NC(=O)CSc2nc3ncc(Cl)cc3[nH]2)c(C)c1	4%	-2	5%	?	9%	32
Nn1c(SCC(=O)N2CCOCC2)nnc1-c1cccnc1	10%	.	.	.	2%	.
CC(=O)c1cccc(NC(=O)c2ccc3c(c2)CCN3S(=O)(=O)c2ccccc2)c1	12µM*	24*	11%	-2%	?	42
CN(C)c1ccc(NC(=S)NC(=O)/C=C/c2ccc(Cl)cc2)cc1	266%	53*	19%	11%	270%	105*
CCCC1(c2ccccc2)NC(=O)N(CC(=O)Nc2cc(C)ccc2OC)C1=O (stereo unspecified)	7%	-2	14%	9%	?	-7
O=C(c1cc2cc(Br)ccc2o1)N1CCCC1	-27%	39*	-33%	-5%	-61%	61*
COc1ccc(NC(=O)c2nc[nH]c2C(=O)N[C@@H](CC(C)C)C(=O)OC(C)(C)C)cc1	?	-4	-61%	?	10µM*	-1
CCN(C(=O)COC(=O)/C=C/c1c(C)nn(-c2ccccc2)c1C)C1CCS(=O)(=O)C1 (stereo unspecified)	-9%	3	-9%	1%	-3%	-7
